# According to PubChem BioAssay (Tox21):
# Results filed as inconclusive are left out. Entries that show only a call come without a potency. A structure can be active in one record and inactive in another. The source made the active and inactive calls. Unless noted, calls come from the whole dose curve; as a rule, active = well fitted curve in the direction sought with a large enough effect in the repeat runs; inconclusive = weak or mixed curves; inactive = no such curve, though single readings can be large; an effect the other way counts as inactive or inconclusive.
# How the values were obtained:
# [1] = qHTS assay for small molecules that induce genotoxicity in human embryonic kidney cells expressing luciferase-tagged ATAD5 (AID 651632); note: nearly all actives have a fitted effect of over 15% in size; note: potency is the fitted concentration of half-maximal effect
# Method in brief: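 HEK293T cells carrying a luciferase reporter tagged to ATAD5 were exposed to compound or DMSO vehicle for 16 hr at 37C, 5% CO2. Amplite was added, and after 30 min at room temperature luciferase activity was read as a marker of ATAD5 induction.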
# [2] = qHTS assay for small molecule agonists of the p53 signaling pathway - cell viability (AID 651633; calls by dose curve; note: nearly all actives have a fitted effect of over 30% in size; note: potency is the fitted concentration of half-maximal effect)
# Method in brief: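 p53RE-bla cells were treated with compound for 16 hours at 37 C. Cytotoxicity was then measured as CellTiter-Glo luminescence after 30 min at room temperature.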
# [3] = qHTS assay for small molecules that induce genotoxicity in human embryonic kidney cells expressing luciferase-tagged ATAD5 - cell viability (AID 651634; calls by dose curve; note: nearly all actives have a fitted effect of over 25% in size; note: potency is the fitted concentration of half-maximal effect)
# Method in brief: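 HEK293T cells expressing luciferase-tagged ATAD5 were exposed to compound or DMSO for 15.5 hr at 37C, 5% CO2. Viability was then read as live-cell protease activity by CellTiter-Fluor fluorescence after 30 min at 37C.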
# [4] = qHTS assay for small molecule disruptors of the mitochondrial membrane potential - cell viability (AID 720634; calls by dose curve;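 note: human HepG2 liver cancer cells; nearly all actives have a fitted effect of over 20% in size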)
# Method in brief: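 HepG2 cells seeded overnight at 37 C, then exposed to compound or DMSO for 1 hr at 37 C, 5% CO2. m-MPI dye added, then CellTiter-Glo for 30 min at room temperature; viability read as ATP luminescence.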
# [5] = qHTS assay for small molecule disruptors of the mitochondrial membrane potential (AID 720635); note: potency is the fitted concentration of half-maximal effect
# Method in brief: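 HepG2 cells exposed to compound 1 hr at 37C, then Mito-MPS dye 30 min. Ratio read of aggregate (540/590 nm) versus monomer (490/535 nm) fluorescence.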
# [6] = qHTS assay to test for compound auto fluorescence at 590 nm (red) in HepG2 cells (AID 720674)
# Method in brief: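 Seeding: 2,000 HepG2 cells/well, MEM/10% FBS, overnight 37 C. Dosing: compound vs DMSO. Incubation: 1 hr, 37 C, 5% CO2. Read: fluorescence 540 ex/590 em, Rose Bengal sodium as red reference.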
# [7] = qHTS assay to test for compound auto fluorescence at 535 nm (green) in HepG2 cells (AID 720675)
# [8] = qHTS assay to test for compound auto fluorescence at 460 nm (blue) in HEK293 cells (AID 720678); note: potency is the fitted concentration of half-maximal effect
# Method in brief: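 HEK293 cells (2,000 per well, medium with 10% dialyzed FBS) attached for 4-5 hr at 37C, then received compound and stood overnight at 37C, 5% CO2. Blue fluorescence was read at Ex/Em 405/460 nm and expressed relative to triamterene.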
# [9] = qHTS assay to test for compound auto fluorescence at 535 nm (green) in HEK293 cells (AID 720680)
# [10] = qHTS assay to test for compound auto fluorescence at 460 nm (blue) in HEK293 cell free culture (AID 720681); note: potency is the fitted concentration of half-maximal effect
# Method in brief: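 Compounds were added to cell-free DMEM with 10% FBS and fluorescence read directly. The blue channel used 405 nm excitation and 460 nm emission, with triamterene as the reference fluorophore.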
# [11] = qHTS assay to test for compound auto fluorescence at 535 nm (green) in HEK293 cell free culture (AID 720682)
# Method in brief: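 DMEM + 10% FBS, cell-free; cpd or DMSO pinned in; Ex485/Em535 read; output as fluorescein-equivalent signal.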
# [12] = qHTS assay to test for compound auto fluorescence at 590 nm (red) in HEK293 cell free culture (AID 720683)
# Method in brief: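 Cell-free wells of DMEM with 10% FBS received compound, and intrinsic fluorescence was read at excitation/emission 540/590 nm. Values expressed as equivalence to Rose Bengal sodium.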
# [13] = qHTS assay to test for compound auto fluorescence at 460 nm (blue) in HepG2 cell free culture (AID 720685)
# Method in brief: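 Compound (23 nL) or DMSO pinned into cell-free MEM with 10% FBS; blue fluorescence read at 405/460 nm excitation/emission, expressed as auto-fluorescence equivalency to triamterene.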
# [14] = qHTS assay to test for compound auto fluorescence at 535 nm (green) in HepG2 cell free culture (AID 720686)
# [15] = qHTS assay to test for compound auto fluorescence at 460 nm (blue) in HepG2 cells (AID 720687)
# Method in brief: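 HepG2 cells in MEM with 10% FBS, attached overnight at 37 C, were exposed to compound or DMSO for 1 hr at 37 C, 5% CO2. Blue fluorescence was read at 405/460 nm, with triamterene as reference fluorophore.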
# [16] = biological target: Glucocorticoid receptor (Homo sapiens) (UniProt P04150); experiment: qHTS assay to identify small molecule agonists of the glucocorticoid receptor (GR) signaling pathway (AID 720691; active = well fitted activation curve with a large enough effect in the signal ratio in the repeat runs, not every such curve was filed as active; the % refers to the signal ratio; note: potency is the fitted concentration of half-maximal effect); details: GR-bla HeLa, beta-lactamase reporter ratio, 18 h; activation: at 62.4 µM (top of the series)
# Glucocorticoid receptor (Homo sapiens), sequence (P04150 whole entry, looked up): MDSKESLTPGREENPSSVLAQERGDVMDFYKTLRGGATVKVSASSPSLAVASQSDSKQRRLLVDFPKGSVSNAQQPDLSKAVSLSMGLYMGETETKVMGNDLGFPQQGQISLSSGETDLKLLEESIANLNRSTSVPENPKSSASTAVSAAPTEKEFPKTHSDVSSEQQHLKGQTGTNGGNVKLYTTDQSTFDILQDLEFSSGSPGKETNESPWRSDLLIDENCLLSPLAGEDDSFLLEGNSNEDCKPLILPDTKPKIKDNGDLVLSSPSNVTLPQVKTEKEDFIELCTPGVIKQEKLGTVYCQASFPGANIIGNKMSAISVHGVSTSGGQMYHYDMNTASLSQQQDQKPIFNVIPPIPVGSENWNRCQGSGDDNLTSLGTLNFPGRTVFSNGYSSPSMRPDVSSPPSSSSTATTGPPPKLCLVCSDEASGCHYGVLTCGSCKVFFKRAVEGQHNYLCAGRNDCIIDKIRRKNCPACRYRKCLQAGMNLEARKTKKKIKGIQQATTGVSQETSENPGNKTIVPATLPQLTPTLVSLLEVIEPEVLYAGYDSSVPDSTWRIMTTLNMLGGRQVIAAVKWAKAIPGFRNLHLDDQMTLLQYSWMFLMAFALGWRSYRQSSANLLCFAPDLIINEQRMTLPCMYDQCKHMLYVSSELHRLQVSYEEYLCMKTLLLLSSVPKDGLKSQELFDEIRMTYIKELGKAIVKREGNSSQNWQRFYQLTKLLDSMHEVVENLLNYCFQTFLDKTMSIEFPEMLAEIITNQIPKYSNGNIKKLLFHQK
# Method in brief: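 GR-bla HeLa cells (beta-lactamase reporter under glucocorticoid response element) were plated 4 h at 37 C/5% CO2, given compounds in DMSO, and incubated 18 h at 37 C. LiveBLAzer B/G FRET substrate was added for 2 h at room temperature, then fluorescence intensity read.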
# [17] = qHTS assay to test for compound auto fluorescence at 590 nm (red) in HepG2 cell free culture (AID 720684)
# Method in brief: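 Compound was pinned into wells holding MEM with 10% FBS and no cells, and red fluorescence was read at Ex/Em 540/590 nm. Signal is expressed as auto fluorescence equivalency relative to Rose Bengal sodium.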
# [18] = qHTS assay to test for compound auto fluorescence at 590 nm (red) in HEK293 cells (AID 720679)
# Method in brief: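 HEK293 cells (2,000/well, medium with 10% dialyzed FBS) attached for 4-5 hr at 37C, received 23 nL compound and were incubated overnight at 37C, 5% CO2. Red fluorescence was then read at 540/590nm Ex/Em, referenced to Rose Bengal sodium.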
# [19] = biological target: Glucocorticoid receptor (Homo sapiens) (UniProt P04150); experiment: qHTS assay to identify small molecule antagonists of the glucocorticoid receptor (GR) signaling pathway (AID 720692; active = well fitted inhibition curve with a large enough effect in the signal ratio in the repeat runs, not every such curve was filed as active; the % refers to the signal ratio)
# Method in brief: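 GR-bla HeLa cells (beta-lactamase reporter under glucocorticoid response element) were pre-plated 4 h at 37 C, treated with compounds plus 5 nM dexamethasone (final) for 18 h, then read by LiveBLAzer B/G FRET fluorescence after 2 h.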
# Tags give direction and shape of the fitted curve or compound fluorescence and quenching.
Compound,Potency [1],Potency [2],Potency [3],Potency [4],Potency [5],Potency [6],Potency [7],Potency [8],Potency [9],Potency [10],Potency [11],Potency [12],outcome [13],Potency [14],outcome [15],Potency [16],Potency [17],Potency [18],Potency [19]
C[C@]12C=CC(=O)N[C@@H]1CC[C@@H]1[C@@H]2CC[C@]2(C)[C@@H](C(=O)Nc3cc(C(F)(F)F)ccc3C(F)(F)F)CC[C@@H]12,inactive,inactive,inactive,inactive,0.944 µM (active),inactive,inactive,inactive,inactive,inactive,inactive,inactive,inactive,inactive,inactive,26.8 µM (active),,,
C[C@H](CCCC(C)(C)O)[C@H]1CC[C@H]2[C@@H]3CC=C4C[C@@H](O)CC[C@]4(C)[C@H]3CC[C@]12C,inactive,inactive,inactive,inactive,inactive,inactive,inactive,inactive,inactive,inactive,inactive,inactive,inactive,inactive,inactive,inactive,inactive,,
NC(N)=NCC1COc2ccccc2O1 (stereo unspecified),inactive,inactive,inactive,inactive,inactive,inactive,inactive,inactive,inactive,inactive,inactive,inactive,inactive,inactive,inactive,,,inactive,
CC(=O)N[C@@H](CC(=O)N[C@@H](CCC(=O)O)C(=O)O)C(=O)O,inactive,inactive,inactive,inactive,inactive,inactive,inactive,,inactive,inactive,inactive,inactive,inactive,inactive,inactive,,inactive,inactive,
CNC(=O)c1c(I)c(C(=O)NCC(=O)Nc2c(I)c(C(=O)O)c(I)c(C(=O)NCCO)c2I)c(I)c(N(C)C(C)=O)c1I,inactive,inactive,inactive,inactive,inactive,inactive,inactive,inactive,inactive,inactive,inactive,inactive,inactive,inactive,inactive,,inactive,,
CC(=O)O[C@H]1C(=O)[C@@]2(C)[C@H]([C@H](OC(=O)c3ccccc3)[C@]3(O)C[C@H](OC(=O)[C@H](O)[C@@H](NC(=O)c4ccccc4)c4ccccc4)C(C)=C1C3(C)C)[C@]1(OC(C)=O)CO[C@@H]1C[C@@H]2O,inactive,inactive,0.0188 µM (active),inactive,0.944 µM (active),inactive,inactive,,inactive,inactive,inactive,inactive,,inactive,,inactive,inactive,inactive,inactive
CCOC(=O)c1c[nH]c2cc(OCC(C)C)c(OCC(C)C)cc2c1=O,inactive,inactive,inactive,inactive,inactive,inactive,inactive,,inactive,inactive,inactive,inactive,inactive,inactive,inactive,inactive,inactive,inactive,inactive
Nc1ncnc2c1ncn2CCOCP(=O)(O)O,inactive,inactive,inactive,inactive,inactive,inactive,inactive,inactive,inactive,inactive,inactive,inactive,,inactive,,inactive,inactive,inactive,
Nc1nc2[nH]cc(CCc3ccc(C(=O)N[C@@H](CCC(=O)O)C(=O)O)cc3)c2c(=O)[nH]1,inactive,inactive,inactive,inactive,inactive,inactive,inactive,inactive,inactive,inactive,inactive,inactive,inactive,inactive,inactive,,,,
CC(=O)Nc1c(I)c(C(=O)O)c(I)c(N(C)C(C)=O)c1I,inactive,inactive,inactive,inactive,inactive,inactive,inactive,inactive,inactive,inactive,inactive,inactive,,inactive,inactive,inactive,,inactive,inactive
O=C(O)[C@H]1/C(=C/CO)O[C@@H]2CC(=O)N21,inactive,inactive,inactive,inactive,inactive,inactive,inactive,inactive,inactive,inactive,inactive,inactive,inactive,inactive,inactive,,inactive,,
O=[N+]([O-])O[C@@H]1CO[C@H]2[C@@H]1OC[C@@H]2O,inactive,inactive,inactive,inactive,inactive,inactive,inactive,inactive,inactive,inactive,inactive,inactive,inactive,inactive,inactive,inactive,inactive,inactive,inactive
CC(Oc1ccccc1)C(=O)N[C@@H]1C(=O)N2[C@@H]1SC(C)(C)[C@@H]2C(=O)O (stereo partly specified),inactive,inactive,inactive,inactive,inactive,inactive,inactive,inactive,inactive,inactive,inactive,inactive,,inactive,inactive,inactive,,inactive,
C[C@H](O)[C@H](O)[C@H]1CNc2nc(N)[nH]c(=O)c2N1,inactive,inactive,inactive,inactive,inactive,inactive,inactive,12.6 µM [fluorescent] (active),inactive,12.6 µM (active),inactive,inactive,,inactive,,inactive,inactive,inactive,inactive
CC(C)(S)[C@@H](N)C(=O)O,inactive,inactive,inactive,inactive,,inactive,inactive,inactive,inactive,inactive,inactive,inactive,inactive,inactive,inactive,inactive,inactive,inactive,
COC(=O)[C@H]1[C@H]2C[C@@H]3c4[nH]c5ccccc5c4CCN3C[C@H]2C[C@@H](OC(=O)c2cc(OC)c(OC)c(OC)c2)[C@@H]1OC,inactive,5.31 µM (active) and inactive,inactive,inactive,3.35 µM (active),,inactive,inactive,inactive,inactive,inactive,inactive,inactive,inactive,inactive,,inactive,inactive,
CC[C@@H](C(=O)[C@@H](C)[C@@H](O)[C@H](C)[C@@H]1O[C@@H]([C@@H](CC)C(=O)O)CC[C@@H]1C)[C@H]1O[C@]2(C=C[C@@H](O)[C@]3(CC[C@@](C)([C@H]4CC[C@](O)(CC)[C@H](C)O4)O3)O2)[C@H](C)C[C@@H]1C,inactive,inactive,8.41 µM (active),inactive,,inactive,inactive,inactive,inactive,inactive,inactive,inactive,inactive,inactive,inactive,,inactive,inactive,
COc1cc(-c2ccc(-[n+]3nc(-c4ccccc4)nn3-c3ccc([N+](=O)[O-])cc3)c(OC)c2)ccc1-[n+]1nc(-c2ccccc2)nn1-c1ccc([N+](=O)[O-])cc1,5.96 µM (active),11.9 µM (active),29.8 µM (active),inactive,,inactive,inactive,inactive,inactive,inactive,inactive,inactive,inactive,inactive,inactive,,inactive,inactive,
C=CC1=C(C)C2=CC3=NC(=C(CC(=O)[O-])C4=NC(=C(C)C4=C([O-])[O-])C=c4[n-]c(c(C)c4CC)=CC1=N2)C(CCC(=O)[O-])C3C.[Cu+2].[Na+].[Na+].[Na+] (stereo unspecified),inactive,inactive,23.7 µM (active),inactive,,inactive,inactive,inactive,inactive,inactive,inactive,inactive,inactive,inactive,inactive,inactive,inactive,inactive,
O=C(COc1ccc(Cl)cc1)OCCNC12CC3CC(CC(C3)C1)C2,inactive,inactive,inactive,inactive,inactive,,inactive,,inactive,inactive,inactive,inactive,inactive,inactive,,,inactive,inactive,
CCCCCCCCCCCCCCCCCC(=O)OCC(C)O (stereo unspecified),inactive,inactive,23.7 µM (active),inactive,,inactive,inactive,inactive,inactive,inactive,inactive,inactive,inactive,inactive,inactive,,inactive,inactive,
CCSc1ccc2c(c1)N(CCCN1CCN(C)CC1)c1ccccc1S2,inactive,inactive,inactive,inactive,,inactive,inactive,inactive,inactive,inactive,inactive,inactive,inactive,inactive,inactive,,inactive,inactive,
O=c1oc2cc(O)ccc2s1,inactive,inactive,inactive,inactive,,inactive,inactive,inactive,inactive,inactive,inactive,inactive,inactive,inactive,inactive,inactive,inactive,inactive,
